# Integrin act MD: integrin-mediated muscular dystrophy alleviation activation | Potency, µM (series often up to 38.3 µM), inactives show at the highest dose activation, most hits filed as activators | 350,000 tested, 0.064% active | alpha7betagal myoblasts, beta-gal FDG fluorescence, 48 h | AID 624291;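 further: potency means the concentration at half of the fitted maximal effect; 100% = response of the positive control SU9516; nearly all actives have a fitted effect of over 60% in size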
#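 alpha7betagal+/- myoblasts (passage 13, 250/well) treated 48 h at 37C with compounds at 1:260 dilution of DMSO stock. Lysed, then beta-galactosidase activity read as FDG fluorescence (ex 480/em 540) after 30 min, with pre-read for autofluorescence.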
# Chronic BCR inh: inhibitors of chronic active B-cell receptor signaling. ABC-DLBCL IkBa-CBG/CBR reporter, luminescence ratio, 4 h. Potency, µM (highest dose often 46.1 µM), for inactives: at the top dose activity change, negative = inhibition, usual class: inhibitors. 340,000 tested, 0.05% active. AID 493014; active means well fitted inhibition curve with a large enough effect in the signal ratio, with a control signal flat, not every such curve was filed as active; inconclusive means small, poorly fitted or top-dose-only effect, or effect the other way, or a change in a side signal; the % refers to the signal ratio;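 further: potency means the concentration at half of the fitted maximal effect; plate controls were basal doxycycline-induced cells for no effect and cells given 10 µM MG132 for full effect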
#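 TMD8 human ABC-DLBCL cells with doxycycline-inducible IκBα–green luciferase fusion and unfused red luciferase, in 0.5% FBS medium; compounds up to 46 uM, 4 h at 37C. Green/red luminescence ratio, filter-overlap corrected, fitted to concentration-response curves.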
# BRCA1 expr act: activators of BRCA1 expression; MCF7-BRCA1-FFLuc reporter, luminescence, 48 h; response scale: scaled: vehicle 0%, 10 µM genistein 100%; Potency, µM (top dose mostly 46.1 µM), inactives show at the top dose activation, most hits filed as activators; 380,000 tested, 1.1% active; further: potency means the concentration at half of the fitted maximal effect; nearly all actives have a fitted effect of over 80% in size
#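 First, MCF7-BRCA1-FFLuc cells (2000/well) attach for 2 h; next, compounds are pin-added and incubated 48 h at 37 °C; finally, luciferase reagent is added and luminescence read after 15 min.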
# Nrf2 ARE act: activates Nrf2 signaling; AREc32 ARE-luciferase reporter (MCF7-derived line), luminescence, 24 h; Potency, µM (highest dose often 46.1 µM), inactives show at the top dose activation, most hits filed as activators; 410,000 tested, 0.31% active; AID 624171; further: potency means the concentration at half of the fitted maximal effect; % of control where 0% means no effect; nearly all actives have a fitted effect of over 65% in size
#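 Steps: seed AREc32_Fluc cells (1000/well, 5% FBS OPTI-MEM); incubate overnight at 37 deg C; add 23 nL compound; incubate 24 hr; add Steady-Glo; hold 30 min RT; read luminescence.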
# IL-2 act: activators of IL-2; 360,000 tested, 0.065% active; activation, % (series mostly up to about 46 µM); AID 652025; IL-2 activation reporter assay, cell-based qHTS; stimulated with anti-CD3/CD4/CD28 beads; in transgenic mouse T cells; in the data active means activation above about 50%; inconclusive means mostly about 30% to 49%; further: 0% is about no effect
#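 Readout is EGFP and DsRed signal by fluorescent plate cytometry after 18 h at 37 degrees C. Transgenic mouse T cells (750/well) received compound for 60 min before bead stimulation (anti-CD3, anti-CD4, anti-CD28); memory T cells served as non-tolerant control.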
# N370S GC mod: N370S glucocerebrosidase modulation, Gaucher chaperone candidate. P04062. N370S GC spleen homogenate, 4MU-glucoside fluorescence. Potency, µM (titrated, usually from 59.4 µM), for the others: at the highest dose activity change, negative = inhibition, most hits filed as inhibitors. 330,000 tested, 0.092% active;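 further: potency means the concentration at half of the fitted maximal effect; 0% = full enzyme activity and -100% = no enzyme basal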
# * hit, by the source's call; ? = inconclusive; . = not tested or not shown; [ ] = another dose, or the depositor's remark. Only some compounds are listed: those with a hit (about 1.4% of all), similar ones and a draw of the others. Unless noted, the call rests on the fitted dose curve; in most records, active means well fitted curve in the direction sought with a large enough effect; inconclusive means small, poorly fitted or top-dose-only effect, or another doubt; inactive means no such curve, though single readings can be large; an effect the other way counts as inactive or inconclusive.
SMILES,Integrin act MD,Chronic BCR inh,BRCA1 expr act,Nrf2 ARE act,IL-2 act,N370S GC mod
NC(=O)c1ccsc1NC(=O)c1ccc(S(=O)(=O)N2CCCC2)cc1,5.0%,-0.4%,12.6µM*,4.3%,-0.1,-2.6%
COCCNC(=O)c1ccc(-n2c(-c3ccccc3)cc3c2CCCCC3)cc1,.,.,.,15.8µM*,.,.
O=C(Nc1cccc(Cl)c1)OCC#CCCl,.,.,.,.,.,1.5%
CCN(CC)c1ccc(/C=C/C(=O)C2C(=O)C=C(C)OC2=O)cc1 (centres undefined),-7.8%,-3.7%,5.62µM*,5.7%,11.4,-8.1%
COc1cc(OC)cc(C(=O)Nc2c(C)nn(-c3ccccc3)c2C)c1,15.2%,-6.6%,-8.0%,1.9%,0.0,-9.8%
CCc1ccccc1Nc1nc(-c2cccnc2)cs1,2.6%,-26.5%,?,6.9%,0.6,-5.9%
O=C(Nc1c(O)c2ccccc2[nH]c1=O)c1ccco1,-21.0%,4.6%,-45.0%,10µM*,0.9,3.6%
O=C(N/N=C\c1ccccc1F)c1ccc(-c2ccccc2)cc1,14.8%,?,10µM*,-0.2%,-1.2,2.4%
Cc1ccccc1OCC1Cc2c(nc(N)c(C#N)c2N)O1 (centres undefined),-16.4%,-8.4%,6.31µM*,0.6%,1.8,-9.3%
COc1ccccc1-c1csc(C(O)c2ccc(F)c(F)c2)n1 (centres undefined),.,.,0.4%,-0.4%,0.2,.
O=C(Nc1cccc2cccnc12)c1cccs1,.,.,-44.4%,.,.,.
Cc1ccc(-c2csc(N)n2)cc1,0.0%,.,10µM*,5.3%,-0.2,.
Cc1oc(-c2ccccc2F)nc1CS(=O)CC(=O)NC(C)C (centres undefined),.,.,.,0.5%,.,.
CC(=O)c1ccc(OCC(=O)OCc2cc(-c3ccco3)on2)cc1,25.5%,-0.5%,-4.9%,0.2%,-2.6,.
O=C(c1ccco1)N1CCN(c2ccc(Cl)c(Cl)c2)CC1,0.3%[7.66 µM],.,12.6µM*,0.6%,1.4,.
Nc1nnc(-c2cccc([N+](=O)[O-])c2)o1,-16.8%,3.4%,-0.8%,-0.4%,-0.1,0.3%
Nc1nc(-c2ccc(Oc3ccccc3)cc2)cs1,?,?,11.2µM*,5.6%,0.1,4.5%
Cc1ccc2c(C)c(C(=O)N(C)C(C)c3ccon3)oc2c1C (centres undefined),36.1%,-1.0%,10µM*,4.0%,1.9,-3.2%
N/C(=N\OC(=O)c1ccc2c(c1)OCO2)c1ccc(Cl)cc1,0.8%,-9.2%,8.91µM*,6.4%,0.0,-1.0%
N/C(=N\OC(=O)c1ccc2c(c1)OCO2)c1ccncc1,?,?,4.47µM*,-0.2%,-0.5,8.2%
O=C(/C=C/c1cccc2ccccc12)N1CCOCC1,0.0%,-2.0%,10µM*,2.9%,0.8,5.0%
O=C(NCC1CC1)c1cccs1,.,.,17.8%,0.4%,0.5,.
N#Cc1c(N2CCSCC2)nsc1-c1ccccc1Cl,-43.9%,-1.8%,11.2µM*,2.0%,-3.3,13.0%
Cc1ccc(Cl)cc1NC(=O)c1sc2nc(-c3ccccc3)cn2c1C,.,?,18.6%,0.5%,.,.
COc1ccc(/C(N)=N/OC(=O)c2ccco2)cc1OC,-24.7%,-3.0%,7.94µM*,?,0.6,-14.1%
SMILES,Integrin act MD,Chronic BCR inh,BRCA1 expr act,Nrf2 ARE act,IL-2 act,N370S GC mod
COc1ccc2cc(CCNC(=O)c3cccs3)c(=O)[nH]c2c1,13.3%,-0.2%,2.82µM*,2.7%,-2.5,2.1%
Cn1c(=O)cc(OCCCC(=O)N2CCCCC2)c2ccccc21,7.5%[7.66 µM],-14.2%,-65.8%,6.7%,0.2,3.7%
N#Cc1c(-c2ccco2)cc(-c2ccc(F)cc2)nc1N,-58.5%,?,-64.9%,1µM*,0.5,14.5%
Cc1ccc(OCc2csc(N)n2)cc1,10.2%,?,5.01µM*,4.3%,0.3,2.8%
COCCOc1ccc(C(F)(F)F)cc1NC(=O)c1ccc(C)cc1,7.7%,?,-44.8%,11.2µM*,-0.8,8.7%
COc1ccc(-c2csc(N=C(N)N)n2)cc1,0.0%,-2.5%,?,0.4%,-3.4,-2.0%
Cc1sc(N)nc1-c1c(C)n(C)c2ccccc12,-23.0%,1.4%,-12.4%,-0.3%,-0.2,4.2%
Cc1cc([N+](=O)[O-])ccc1NC(=O)/C=C/c1cccs1,-3.5%,?,5.62µM*,19.0%,-0.4,0.8%
Cn1cnc2cc(NC(=O)c3cccs3)ccc21,-53.7%,?,?,-0.8%,-3.7,-9.5%
O=C(NC1CCCCC1)C(c1ccc(F)cc1)N(Cc1ccco1)C(=O)c1ccccn1 (centres undefined),5.9%,0.2%,-4.9%,-1.3%[9.22 µM],-0.4,2.0%
O=C(NC(=S)Nc1ccc2c(c1)OCO2)c1ccc(Cl)cc1,-2.6%,0.7%,6.31µM*,2.9%,-0.5,13.4%
Cc1nn(CCOc2ccccc2)c(=O)n1-c1ccc(F)cc1,33.8%,4.7%,12.6µM*,2.3%,0.6,-22.2%
Cc1cc(CNC(=O)c2cc(COc3ccc(F)c(F)c3)on2)nn1C,8.6%,3.2%,8.91µM*,0.5%,-2.9,2.6%
CC1N=C2c3ccccc3N=C(SCC(=O)NCc3ccc(Cl)cc3)N2C1=O (centres undefined),.,.,.,5.8%,.,.
O=C(/C=C/c1ccc(OCCCF)cc1)N1CCOCC1,-20.7%,0.4%,10µM*,2.0%,-0.9,2.3%
Cc1cc(NC(=O)Nc2ccc(C)c(C)c2)no1,17.1%,12.8%,7.94µM*,2.5%,6.5,?
CCC(C)c1ccc(NC(=O)c2cccnc2)cc1 (centres undefined),-19.8%,-11.3%,3.55µM*,6.9%,-0.7,-0.2%
COc1ccc(CCNC(=O)c2cccs2)cc1,17.2%,?,10µM*,-0.3%,-1.0,-9.1%
Cn1c(-c2ccc(C=O)s2)nc2ccccc21,4.8%,7.7%,11.2µM*,0.9%,0.8,15.0%
O=C(/C=C/c1ccc(O)c(O)c1)c1ccc(O[C@@H]2O[C@H](CO)[C@@H](O)[C@H](O)[C@H]2O)c(O)c1O,.,.,.,.,.,-24.5%
O=C(C1CCCN(Cc2ccc([N+](=O)[O-])cc2)C1)N1CCCCC1 (centres undefined),-16.5%,-0.8%,-24.7%,-0.2%,0.4,4.5%
COc1ccc2sc(C)cc(=O)c2c1,-0.7%,.,14.9%,3.0%,2.5,.
CCc1ccc(NC(=O)C2=C(C)C(=O)OC23CCCCC3)cc1,.,.,.,0.0%,.,.
CCC(=O)Nc1ccc(C(=O)Nc2ccc(OC)cc2[N+](=O)[O-])cc1,-10.6%,0.8%,-0.7%,-1.1%,-0.8,1.1%

# Source: PubChem BioAssay
